For assay [1], the target named is Bile acid receptor (Homo sapiens) (UniProt Q96RI1). Put plainly: ATG_IR1_CIS: Attagene CIS-FACTORIAL HepG2 Assay for human Nuclear Receptor Subfamily 1 Group H Member 4 (NR1H4), IR1 submotif (AID 2282946). Particulars: IR1 reporter transcription, actives raise or lower the signal. The gist of the method:
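Transient MRTU transfection, HepG2; 24 h dosing; RNA → RT-PCR → 6-FAM primer extension → HpaI digest → capillary electrophoresis fluorescence. Gain/loss of signal fitted relative to DMSO.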

Assay [2] is described as follows: ATG_GRE_CIS: Attagene CIS-FACTORIAL HepG2 Assay for human Glucocorticoid Response Elements (GRE) (AID 2282947). The note with it: HepG2 GRE cis-reporter, Attagene multiplex mRNA; actives raise or lower the signal. Put shortly: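 Following 24 h chemical exposure of transiently transfected HepG2 cells, total RNA was reverse-transcribed and reporter cDNA amplified, fluorescently labelled and sized by capillary electrophoresis. Signal gain or loss was fitted relative to DMSO vehicle.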

Assay [3] can be described thus: ATG_ISRE_CIS: Attagene CIS-FACTORIAL HepG2 Assay for human Interferon Regulatory Factor 1 (IRF1) binding to an Interferon-Stimulated Response Element (ISRE) (AID 2282948). The note with it: HepG2 ISRE cis-reporter (Attagene), mRNA transcription readout; actives raise or lower the signal. Put shortly: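 Quantitation relies on labelled RT-PCR fragments separated by capillary electrophoresis. Human HepG2 cells bearing cis-promoter reporter constructs were treated 24 h; DMSO served as baseline for bidirectional fitting.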

Assay [4] can be described thus: ATG_M_32_CIS: Attagene CIS-FACTORIAL HepG2 Assay for M32 Transcription Factor (Internal Marker) (AID 2282949).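 Also: background control marker of the multiplexed CIS panel rather than a real target.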 Particulars: HepG2 Attagene cis-factorial M32 reporter, mRNA; actives raise or lower the signal. Put shortly: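 Fluorescent capillary electrophoresis peaks of HpaI-digested, FAM-labelled RT-PCR reporter products give the signal. Source: transiently transfected human liver HepG2 cells, 24 h after chemical dosing; bidirectional fitting against DMSO.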

Assay [5] is described as follows: ATG_M_06_CIS: Attagene CIS-FACTORIAL HepG2 Assay for M06 Transcription Factor (Internal Marker) (AID 2282950). Particulars: HepG2 Attagene CIS-FACTORIAL M06 internal marker reporter; actives raise or lower the signal. The gist of the method:
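Fluorescence-labelled RT-PCR products from cis-promoter reporter units, cut with HpaI and resolved by capillary electrophoresis, give the signal. Cells are human HepG2, dosed for 24 h. Serves as background control, fitted relative to DMSO.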

Assay [6] concerns the target Hypoxia-inducible factor 1-alpha (Homo sapiens) (UniProt Q16665). Put plainly: ATG_HIF1a_CIS: Attagene CIS-FACTORIAL HepG2 Assay for human Hypoxia Inducible Factor 1 (HIF1A) (AID 2282951). The note with it: HepG2 Attagene cis-factorial HIF1a reporter transcription; actives raise or lower the signal. Put shortly: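 Fluorescence intensity of capillary-separated, 6-FAM-labelled reporter amplicons gives mRNA induction in HepG2 cells carrying transfected cis-promoter reporter units; cells exposed 24 h, responses fitted up or down from DMSO.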

Assay [7] addresses Hepatocyte nuclear factor 6 (Homo sapiens) (UniProt Q9UBC0). Description: ATG_HNF6_CIS: Attagene CIS-FACTORIAL HepG2 Assay for human Hepatocyte Nuclear Factor 6 (HNF6) (AID 2282952). Particulars: HepG2 Attagene cis-factorial HNF6 reporter transcription; actives raise or lower the signal. Put shortly: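 Transiently transfected HepG2 cells expressing cis-regulated reporter transcription units were exposed to chemical for 24 h in a 24-well format. Reporter transcript abundance was determined by fluorescence capillary electrophoresis.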

Assay [8] has as its target Heat shock factor protein 1 (Homo sapiens) (UniProt Q00613). Put plainly: ATG_HSE_CIS: Attagene CIS-FACTORIAL HepG2 Assay for human Heat Shock Transcription Factor 1 (HSE) (AID 2282953). Particulars: HepG2 HSE cis-reporter, Attagene RNA transcription; actives raise or lower the signal. The gist of the method:
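After a 24 h incubation with test chemical, transfected HepG2 cells were harvested for RNA; reporter transcripts were measured by RT-PCR and capillary electrophoresis. Values reflect gain or loss of signal relative to DMSO.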

Assay [9] in a line: ATG_MRE_CIS: Attagene CIS-FACTORIAL HepG2 Assay for human Metal Responsive Element (MRE) (AID 2282954). The note with it: HepG2 MRE cis-reporter transcription, Attagene multiplex; actives raise or lower the signal. The gist of the method: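 Step one: transfect HepG2 with cis-regulated reporter units. Step two: dose 24 h. Step three: isolate RNA, RT-PCR, 6-FAM label, HpaI digest, capillary electrophoresis. Fit bidirectionally to DMSO.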

A short description of assay [10]: ATG_PBREM_CIS: Attagene CIS-FACTORIAL HepG2 Assay for human Phenobarbital-responsive Enhancer Module (PBREM) (AID 2282955). Particulars: HepG2 PBREM cis-reporter, Attagene multiplexed transcription; actives raise or lower the signal. The gist of the method: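 Cells were transfected with cis-element reporter units and treated for 24 h, after which RNA was extracted and reporter transcripts measured by RT-PCR and capillary electrophoresis.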

Assay [11] has as its target Paired box protein Pax-6 (Homo sapiens) (UniProt P26367). Description: ATG_Pax6_CIS: Attagene CIS-FACTORIAL HepG2 Assay for human Paired Box 6 (PAX6) (AID 2282956). Particulars: HepG2 CIS-FACTORIAL PAX6 reporter transcription, RNA readout; actives raise or lower the signal. Put shortly:
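After twenty-four hours of chemical exposure, transfected HepG2 cells are harvested for RNA. Cis-promoter reporter transcripts are amplified, fluorescently labelled and sized by capillary electrophoresis, with gain and loss of signal scored against DMSO.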

A short description of assay [12]: ATG_PXRE_CIS: Attagene CIS-FACTORIAL HepG2 Assay for human Pregnane X Receptor Element (PXRE) (AID 2282957). Particulars: HepG2 Attagene CIS-FACTORIAL PXRE reporter, mRNA; actives raise or lower the signal. Put shortly:
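Cis-element reporter mRNA in human hepatoma HepG2 cells is measured 24 h post-dosing by RT-PCR, primer-extension labeling and capillary electrophoresis; gain or loss of signal is fitted relative to DMSO.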

Assay [13] can be described thus: ATG_PPRE_CIS: Attagene CIS-FACTORIAL HepG2 Assay for human Peroxisome Proliferator-activated Response Element (PPRE) (AID 2282958). Particulars: HepG2 PPRE cis-element reporter, Attagene transcription factor profiling; actives raise or lower the signal. Put shortly:
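In this cell-based multiplex, a PPRE cis element drives a reporter sequence in transiently transfected HepG2 cells. Following 24 h treatment, labeled cDNA amplicons are sized and quantified by capillary electrophoresis, with DMSO defining baseline.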

Assay [14] in a line: ATG_RORE_CIS: Attagene CIS-FACTORIAL HepG2 Assay for human RAR-related Orphan Receptor Element (RORE) (AID 2282959). The note with it: HepG2 Attagene cis-factorial RORE reporter, mRNA; actives raise or lower the signal. The gist of the method:
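Endogenous factor activity at a cis response element is read as reporter transcript levels in HepG2 cells, 24 h post-dose. Transcripts are quantified by RT-PCR with capillary electrophoresis, and data fitted in both directions against DMSO.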

The nature of assay [15]: ATG_Sox_CIS: Attagene CIS-FACTORIAL HepG2 Assay for human SRY-box transcription factor (SOX) (AID 2282960). The note with it: HepG2 Attagene cis-factorial SOX reporter, mRNA; actives raise or lower the signal. Put shortly: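 Measures mRNA induction of a SOX1-associated reporter in HepG2 after 24 h dosing. Fluorescently labelled RT-PCR fragments are separated by capillary electrophoresis, and gain or loss relative to DMSO control is fitted.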

Assay [16] addresses Transcription factor Sp1 (Homo sapiens) (UniProt P08047). Description: ATG_Sp1_CIS: Attagene CIS-FACTORIAL HepG2 Assay for human Specificity Protein 1 (Sp1) (AID 2282961). Particulars: HepG2 Sp1 cis-reporter transcription, actives raise or lower the signal. Put shortly: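 Cells: HepG2, transiently transfected with cis-regulated multiplexed reporters. Exposure: 24 h. Detection: reporter transcripts amplified, fluorescently labeled, restriction-digested and sized by capillary electrophoresis. Analysis: bidirectional fit relative to DMSO.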

Assay [17] deals with Signal transducer and activator of transcription 3 (Homo sapiens) (UniProt P40763). Put plainly: ATG_STAT3_CIS: Attagene CIS-FACTORIAL HepG2 Assay for human Signal Transducer and Activator of Transcription 3 (STAT3) (AID 2282963). The note with it: HepG2, Attagene cis-factorial STAT3 reporter transcription; actives raise or lower the signal. Put shortly: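 Transcript-level reporter assay. HepG2 transient MRTU transfection, 24 h exposure, fluorescence detection after RT-PCR and CE; DMSO baseline.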
Signal transducer and activator of transcription 3 (Homo sapiens), sequence (P40763 whole entry, looked up): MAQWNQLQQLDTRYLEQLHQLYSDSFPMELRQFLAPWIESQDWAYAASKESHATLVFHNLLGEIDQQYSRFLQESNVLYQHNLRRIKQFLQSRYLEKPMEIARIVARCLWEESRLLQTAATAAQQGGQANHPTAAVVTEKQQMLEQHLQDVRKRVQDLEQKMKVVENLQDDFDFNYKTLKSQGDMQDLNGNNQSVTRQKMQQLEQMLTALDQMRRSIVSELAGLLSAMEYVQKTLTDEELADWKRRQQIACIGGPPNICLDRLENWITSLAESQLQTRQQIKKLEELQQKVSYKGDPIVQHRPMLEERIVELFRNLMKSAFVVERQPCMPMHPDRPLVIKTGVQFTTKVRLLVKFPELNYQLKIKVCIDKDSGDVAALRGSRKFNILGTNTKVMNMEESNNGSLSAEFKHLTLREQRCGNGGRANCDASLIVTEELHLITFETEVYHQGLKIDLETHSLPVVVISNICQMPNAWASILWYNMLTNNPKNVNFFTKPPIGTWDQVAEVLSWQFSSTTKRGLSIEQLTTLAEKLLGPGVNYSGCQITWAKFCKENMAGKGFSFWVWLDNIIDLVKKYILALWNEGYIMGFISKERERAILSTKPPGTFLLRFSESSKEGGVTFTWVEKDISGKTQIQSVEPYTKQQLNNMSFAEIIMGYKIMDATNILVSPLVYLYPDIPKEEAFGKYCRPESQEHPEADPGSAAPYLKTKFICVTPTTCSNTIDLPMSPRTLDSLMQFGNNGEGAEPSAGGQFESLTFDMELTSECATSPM

Assay [18] is described as follows: ATG_TA_CIS: Attagene CIS-FACTORIAL HepG2 Assay for human TA Basal Promoter (AID 2282964). Particulars: HepG2 Attagene CIS-factorial TA basal promoter reporter; actives raise or lower the signal. Put shortly: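 Multiplexed mRNA reporter assay, HepG2, 24 h. Reporter cDNA amplified, 6-FAM primer-extended, HpaI-cut, CE-sized; DMSO = negative control and baseline.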

Assay [19] can be described thus: ATG_TCF_b_cat_CIS: Attagene CIS-FACTORIAL HepG2 Assay for human T-Cell-Factor with beta-catenin (TCF/b-cat) (AID 2282965). Particulars: HepG2 TCF/beta-catenin cis-reporter transcription, actives raise or lower the signal. The gist of the method: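 HepG2 cells transiently transfected with multiple cis-promoter-regulated reporter transcription units, so endogenous transcription factor activity is measured. Reporter mRNA read 24 hours after dosing by RT-PCR, fluorescent labelling and capillary electrophoresis; bidirectional fitting against DMSO.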

A short description of assay [20]: ATG_SREBP_CIS: Attagene CIS-FACTORIAL HepG2 Assay for human Sterol Regulatory Element Binding (SREBP) (AID 2282962). The note with it: HepG2 Attagene cis-factorial SREBP reporter, mRNA; actives raise or lower the signal. The gist of the method: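 Twenty-four hours after chemical dosing of transfected HepG2 cultures, reporter RNA was converted to cDNA, amplified, end-labelled with 6-FAM and resolved by capillary electrophoresis. Responses were fitted relative to DMSO.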

The text below walks through data of PubChem BioAssay (EPA / NIEHS).

What is called AC50 is the midpoint of the concentration-response curve, whichever way the signal moves.

Activity calls are given as the source filed them. The calls were made as follows: active = hit-call score of the fitted dose curve at least 0.9, where 1 is the maximum; inactive = score below 0.9.

Heat shock factor protein 1 (Homo sapiens), sequence (Q00613 whole entry, looked up): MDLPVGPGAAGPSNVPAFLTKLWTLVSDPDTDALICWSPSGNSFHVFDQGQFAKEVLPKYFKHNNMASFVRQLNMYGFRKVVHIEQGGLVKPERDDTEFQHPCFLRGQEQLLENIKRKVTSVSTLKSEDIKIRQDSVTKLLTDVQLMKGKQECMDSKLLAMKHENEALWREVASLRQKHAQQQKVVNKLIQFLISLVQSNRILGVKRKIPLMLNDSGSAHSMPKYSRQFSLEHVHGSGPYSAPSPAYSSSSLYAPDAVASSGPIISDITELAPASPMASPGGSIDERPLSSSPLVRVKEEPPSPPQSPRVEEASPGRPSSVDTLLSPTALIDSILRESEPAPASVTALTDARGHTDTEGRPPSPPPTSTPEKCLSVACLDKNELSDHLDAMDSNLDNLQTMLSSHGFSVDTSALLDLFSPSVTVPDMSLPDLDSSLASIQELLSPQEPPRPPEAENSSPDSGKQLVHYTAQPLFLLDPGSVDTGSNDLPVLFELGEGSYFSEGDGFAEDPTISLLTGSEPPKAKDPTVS
Paired box protein Pax-6 (Homo sapiens), sequence (P26367 whole entry, looked up): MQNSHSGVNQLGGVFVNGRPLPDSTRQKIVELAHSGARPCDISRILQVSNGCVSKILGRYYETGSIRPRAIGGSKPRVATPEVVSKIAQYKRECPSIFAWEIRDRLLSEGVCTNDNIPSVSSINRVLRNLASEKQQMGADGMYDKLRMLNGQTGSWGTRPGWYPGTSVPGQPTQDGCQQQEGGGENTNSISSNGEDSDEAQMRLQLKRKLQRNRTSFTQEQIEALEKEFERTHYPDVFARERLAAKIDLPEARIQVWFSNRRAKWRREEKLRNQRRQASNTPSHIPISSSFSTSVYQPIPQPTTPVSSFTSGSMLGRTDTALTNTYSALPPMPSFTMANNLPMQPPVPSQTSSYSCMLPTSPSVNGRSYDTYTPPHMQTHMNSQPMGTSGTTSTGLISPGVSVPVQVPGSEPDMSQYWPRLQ
Hepatocyte nuclear factor 6 (Homo sapiens), sequence (Q9UBC0 whole entry, looked up): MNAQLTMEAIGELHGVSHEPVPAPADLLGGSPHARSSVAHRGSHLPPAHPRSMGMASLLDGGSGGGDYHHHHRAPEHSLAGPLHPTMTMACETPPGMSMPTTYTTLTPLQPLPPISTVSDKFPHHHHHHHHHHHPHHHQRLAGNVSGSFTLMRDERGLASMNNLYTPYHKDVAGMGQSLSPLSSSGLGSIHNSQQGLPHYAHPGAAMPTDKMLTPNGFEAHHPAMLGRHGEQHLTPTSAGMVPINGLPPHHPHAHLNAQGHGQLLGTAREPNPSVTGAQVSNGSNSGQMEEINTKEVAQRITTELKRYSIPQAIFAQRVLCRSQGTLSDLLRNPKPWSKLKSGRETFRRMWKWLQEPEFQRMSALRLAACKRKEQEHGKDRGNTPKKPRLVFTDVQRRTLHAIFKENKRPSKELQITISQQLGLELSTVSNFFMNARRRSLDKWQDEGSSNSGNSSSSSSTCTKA
Hypoxia-inducible factor 1-alpha (Homo sapiens), sequence (Q16665 whole entry, looked up): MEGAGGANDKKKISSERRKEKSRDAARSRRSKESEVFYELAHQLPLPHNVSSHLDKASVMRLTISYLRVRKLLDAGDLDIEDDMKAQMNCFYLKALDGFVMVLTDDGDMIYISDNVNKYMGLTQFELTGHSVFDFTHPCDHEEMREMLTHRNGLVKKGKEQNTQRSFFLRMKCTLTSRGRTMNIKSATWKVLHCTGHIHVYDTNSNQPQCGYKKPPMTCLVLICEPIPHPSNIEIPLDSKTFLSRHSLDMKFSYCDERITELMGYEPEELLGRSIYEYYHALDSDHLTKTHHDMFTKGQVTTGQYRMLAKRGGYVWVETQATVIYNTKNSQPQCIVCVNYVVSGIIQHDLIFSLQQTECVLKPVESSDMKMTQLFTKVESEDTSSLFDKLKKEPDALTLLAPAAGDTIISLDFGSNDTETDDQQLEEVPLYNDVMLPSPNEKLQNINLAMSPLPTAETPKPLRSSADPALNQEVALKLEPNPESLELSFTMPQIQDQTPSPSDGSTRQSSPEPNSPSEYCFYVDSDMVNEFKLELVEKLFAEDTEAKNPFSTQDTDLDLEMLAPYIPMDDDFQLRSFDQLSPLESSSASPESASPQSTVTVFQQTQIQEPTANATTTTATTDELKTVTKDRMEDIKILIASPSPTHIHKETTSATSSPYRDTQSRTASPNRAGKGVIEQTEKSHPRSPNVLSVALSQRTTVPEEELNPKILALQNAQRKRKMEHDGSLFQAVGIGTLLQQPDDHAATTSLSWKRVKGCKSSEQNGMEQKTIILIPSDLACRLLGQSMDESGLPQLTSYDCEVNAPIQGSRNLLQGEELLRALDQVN
Transcription factor Sp1 (Homo sapiens), sequence (P08047 whole entry, looked up): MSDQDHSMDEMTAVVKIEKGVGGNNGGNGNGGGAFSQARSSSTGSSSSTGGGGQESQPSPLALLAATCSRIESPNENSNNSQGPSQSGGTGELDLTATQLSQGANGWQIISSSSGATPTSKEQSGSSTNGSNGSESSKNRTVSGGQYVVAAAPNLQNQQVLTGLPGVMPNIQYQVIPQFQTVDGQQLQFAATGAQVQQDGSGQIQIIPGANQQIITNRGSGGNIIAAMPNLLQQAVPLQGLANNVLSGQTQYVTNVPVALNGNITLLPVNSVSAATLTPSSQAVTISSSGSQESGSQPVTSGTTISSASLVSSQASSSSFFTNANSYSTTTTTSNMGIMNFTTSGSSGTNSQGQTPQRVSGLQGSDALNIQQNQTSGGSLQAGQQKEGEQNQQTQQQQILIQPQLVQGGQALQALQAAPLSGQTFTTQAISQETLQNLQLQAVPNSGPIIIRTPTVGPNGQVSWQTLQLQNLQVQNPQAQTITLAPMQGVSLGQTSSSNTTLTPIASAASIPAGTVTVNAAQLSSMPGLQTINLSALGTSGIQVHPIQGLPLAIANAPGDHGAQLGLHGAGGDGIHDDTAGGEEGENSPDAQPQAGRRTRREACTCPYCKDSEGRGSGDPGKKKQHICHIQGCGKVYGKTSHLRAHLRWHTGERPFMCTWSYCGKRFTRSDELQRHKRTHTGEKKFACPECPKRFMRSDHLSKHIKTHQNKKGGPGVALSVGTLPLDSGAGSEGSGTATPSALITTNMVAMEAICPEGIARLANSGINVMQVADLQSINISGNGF
Bile acid receptor (Homo sapiens), sequence (Q96RI1 whole entry, looked up): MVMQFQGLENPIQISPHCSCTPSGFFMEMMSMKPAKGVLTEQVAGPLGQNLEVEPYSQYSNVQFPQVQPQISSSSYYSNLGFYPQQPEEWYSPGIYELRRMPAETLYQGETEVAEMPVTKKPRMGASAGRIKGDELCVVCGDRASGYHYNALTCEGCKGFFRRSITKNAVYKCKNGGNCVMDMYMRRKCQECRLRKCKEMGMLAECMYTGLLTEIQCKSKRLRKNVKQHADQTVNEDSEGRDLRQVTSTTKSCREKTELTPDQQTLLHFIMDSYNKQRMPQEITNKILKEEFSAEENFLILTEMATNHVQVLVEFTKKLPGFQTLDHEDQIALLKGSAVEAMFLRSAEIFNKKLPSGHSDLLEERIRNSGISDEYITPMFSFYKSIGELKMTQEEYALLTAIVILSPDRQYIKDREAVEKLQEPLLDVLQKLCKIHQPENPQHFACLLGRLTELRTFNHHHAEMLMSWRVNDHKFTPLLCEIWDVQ

Regarding `Oc1ccccc1Br`, the call in assay [1], in assay [2], in assay [3], in assay [4], in assay [5] and in [6] was inactive. Moreover, the outcome in [7], in assay [8], in assay [9], in [10], in [11] and in assay [12] was inactive. Moreover, the compound was classed as inactive in assay [13], in assay [14], in assay [15], in assay [16], in assay [17] and in assay [18]. In addition, the compound was called inactive in assay [19].

With `FC(F)(F)C(F)(C(F)(F)F)C(F)(F)C(F)(F)CC1CO1` (centres undefined), the compound was called inactive in [1], in assay [2], in [3], in assay [4], in [5] and in assay [6]. Also, the outcome in assay [7], in [8], in assay [9], in [10], in assay [11] and in assay [12] was inactive. In addition, the compound was called inactive in [13], in assay [14], in [15], in assay [16], in assay [20] and in [17]. Moreover, the compound was called inactive in assay [18] and in [19].

`C=CC(=O)OCC(CC)(COC(=O)C=C)COC(=O)C=C`: the AC50 in assay [1] was 8.23 µM (active); in [3], 42.4 µM (active); in assay [9], 9.05 µM (active); in assay [11] it was 15.5 µM (active); in assay [16], 26.2 µM (active); in [20] it was 27 µM (active). For the same compound, the call in assay [2], in assay [4], in assay [5], in assay [6], in assay [7] and in assay [8] was inactive. Also, the result in assay [10], in assay [12], in assay [13], in [14], in [15] and in assay [17] was inactive. Besides, the outcome in assay [18] and in [19] was inactive.

For the compound `CCCCC(CC)COP(=O)(Oc1ccccc1)Oc1ccccc1` (centres undefined), the AC50 in assay [1] was 25.6 µM (active); in assay [6], 100 µM (active); in [8] it was 72 µM (active); in assay [9], 50.1 µM (active); in assay [11], 100 µM (active); in assay [12] it was 0.516 µM (active). Also, the AC50 is 37.7 µM (active) in assay [13], 126 µM (active) in assay [16], 35.4 µM (active) in assay [20] and 55.3 µM (active) in assay [18]. Moreover, the compound was called inactive in assay [2], in assay [3], in assay [4], in assay [5], in assay [7] and in [10]. For the same compound, the compound was called inactive in assay [14], in assay [15], in assay [17] and in assay [19].
